Assay outcomes from PubChem BioAssay.
Most compounds without a hit are left out; they make up all but 7.4% or so of the library.
SMN2 splice up: enhancers of SMN2 splice variant expression; HEK293 SMN2-luciferase splicing reporter, luminescence, 30-36 h; Potency, µM (top dose mostly 46.1 µM), for inactives: at the top dose activity change, positive = activation, hits mostly activators; 2.8% of 210,000 active; AID 1458; also: % of control where 0% means no effect; nearly all actives have a fitted effect of over 55% in size
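HEK293 cells carry an SMN2 minigene-luciferase reporter in which exon 7 inclusion puts luciferase in frame. Cells were seeded at 2000 cells/well, attached for 10-12 hours, then exposed to compounds for 30-36 hours at 37C before ONE-Glo luminescence.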
FLuc counter: inhibits or activates purified firefly luciferase, miR-21 counter-screen | P08659 | purified FLuc, Km substrates, luminescence inhibition | Potency, µM (highest dose often 57.5 µM), for the others: at the highest dose activity change, negative = inhibition, usual class: inhibitors | 6.9% of 360,000 active;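 also: plate controls were vehicle for no effect and reference inhibitor for full effect; nearly all actives have a fitted effect of over 55% in size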
Target sequence (P08659 whole entry, looked up): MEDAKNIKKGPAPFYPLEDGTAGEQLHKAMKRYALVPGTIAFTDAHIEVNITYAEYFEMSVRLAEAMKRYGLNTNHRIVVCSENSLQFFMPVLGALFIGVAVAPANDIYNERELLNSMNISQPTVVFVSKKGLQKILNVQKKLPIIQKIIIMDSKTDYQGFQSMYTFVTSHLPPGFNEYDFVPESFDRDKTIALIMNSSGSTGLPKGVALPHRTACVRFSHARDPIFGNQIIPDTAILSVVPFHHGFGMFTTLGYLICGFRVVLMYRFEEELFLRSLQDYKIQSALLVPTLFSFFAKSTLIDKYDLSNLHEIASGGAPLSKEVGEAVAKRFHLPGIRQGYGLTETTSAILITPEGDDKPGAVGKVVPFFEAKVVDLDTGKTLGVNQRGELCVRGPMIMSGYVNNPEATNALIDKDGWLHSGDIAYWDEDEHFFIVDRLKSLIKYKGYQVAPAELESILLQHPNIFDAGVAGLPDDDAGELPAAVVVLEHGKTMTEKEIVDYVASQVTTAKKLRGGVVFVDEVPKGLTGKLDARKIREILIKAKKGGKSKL
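Purified P. pyralis luciferase, 10 nM final, with Km-level 10 uM D-luciferin and 10 uM ATP in 50 mM Tris acetate pH 7.5, 10 mM Mg acetate, 0.01% Tween-20, 0.05% BSA; 6-point qHTS titration about 60 µM downward; luminescence read.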
KinaseGlo FLuc: blocks Kinase-Glo luciferase, a counter-screen artifact; Potency, µM (titrated, usually from 38.3 µM), without a hit: at the top dose activity change, negative = inhibition, usual class: inhibitors; 0.28% of 200,000 active; Kinase-Glo luciferase, ATP luminescence, 8 min; Q27757; also: % is scaled to controls: 0 for no effect and ±100 for the full control effect; nearly all actives have a fitted effect of over 60% in size
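Kinase-Glo luciferase light output from ATP and luciferin was measured with 10 uM ATP, within the enzyme's linear range. Buffer: 50 mM imidazole pH 7.2, 50 mM KCl, 7 mM MgCl2, 0.01% Tween 20, 0.05% BSA; luminescence read after 8 min at ambient temperature.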
Rab9 promoter act: activates the Rab9 promoter; Huh7 Rab9 promoter-luciferase reporter, luminescence, 24 h; Potency, µM (highest dose often 9.22 µM), for the others: top-dose activation, negative = inhibition, actives largely listed as activators; 2.8% of 320,000 active; also: % of control where 0% means no effect; nearly all actives have a fitted effect of over 60% in size
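Quantitative HTS format; Huh7 Rab9-luciferase reporter cells (1500/well) receive compound 2 h post-plating, incubate 24 h at 37 °C, then get luciferase reagent for 10 min before luminescence reading.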
NPC1 promoter act: activates the NPC1 promoter; Huh7 NPC1 promoter luciferase reporter, 24 h; Potency, µM (doses to about 9.22 µM), for the others: at the top dose activation, usual class: activators; 2.4% of 320,000 active; also: % of control where 0% means no effect; nearly all actives have a fitted effect of over 60% in size
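Luminescence from an NPC1 promoter-driven luciferase reporter in stably transfected Huh7 cells was measured after 24 h compound treatment at 37 °C, followed by 10 min ambient incubation with luciferase detection reagent.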
ELG1 genotox: induces genotoxicity in HEK293T cells with luciferase-tagged ELG1. HEK293T ELG1-luciferase reporter, luminescence, 16 h. Potency, µM (titrated, usually from 46 µM), for the others: top-dose activity change, positive = activation, usual class: activators. 1.3% of 330,000 active. AID 504466; also: % of control where 0% means no effect; nearly all actives have a fitted effect of over 60% in size
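Step 1: seed 2,000 HEK293T ELG1-luciferase cells per well. Step 2: add compound or DMSO, incubate 16 hr at 37 °C. Step 3: ONE-Glo, 30 min at room temperature, read luminescence.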
Numbers without * were called inactive; ? = inconclusive; nt = no result given; [ ] = dose if it differs, or a comment. Calls follow the shape of the dose curve; as a rule, active = well fitted curve in the direction sought with a large enough effect; inconclusive = small, poorly fitted or top-dose-only effect, or another doubt; inactive = no such curve, though single readings can be large; an effect the other way counts as inactive or inconclusive. Potency is read from the fitted curve at half-maximal effect.

SMILES	SMN2 splice up	FLuc counter	KinaseGlo FLuc	Rab9 promoter act	NPC1 promoter act	ELG1 genotox
O=S(=O)(c1ccccc1)n1nc(-c2ccco2)nc1NCc1ccccc1	?	1%	nt	nt	nt	nt
O=C(CN1C(=O)/C(=C/c2ccco2)SC1=S)Nc1ccc(C(=O)O)c(O)c1	nt	19µM*	nt	2%	0%	4%
Cc1ccc2oc(C(=O)N(C)Cc3ccon3)c(C)c2c1	nt	11µM*	nt	3.5µM*	3.2µM*	9.2µM*
CC(=O)c1c(C)[nH]c(C(=O)Nc2cccc(C)c2C)c1C	nt	-1%	nt	0%	-1%	-4%
O=Cc1ccc(N2Cc3ccccc3C2)cc1	nt	12µM*	nt	11%	-3%	?
CCC1Oc2ccc(C)cc2N(CC(=O)NCc2ccc(OC)cc2)C1=O (configuration not stated)	-2%	-14%	nt	nt	nt	nt
Cc1cccnc1NC(=O)c1ccc2c(c1)OCO2	nt	-22%	nt	3%	-1%	11%
Cc1cc(C(=O)Cn2cc([N+](=O)[O-])ccc2=O)c(C)n1CC1CCCO1 (configuration not stated)	nt	-9%	nt	12%	-3%	3%
CCCCC(=O)/C=C/n1c(=S)oc2ccccc21	-6%[1.84 µM]	2.4µM*	-4%	-35%	-19%	-11%
CC(C)[C@H](NC(=O)NCCc1ccccc1)C(=O)O	6%	4%	2%	0%	6%	0%
Cc1cc(=O)oc2cc(OCC3CC(c4ccc(Cl)cc4)=NO3)ccc12 (configuration not stated)	5%	?	0%	-7%	-2%	4%
Cc1cc2oc(C(=O)Nc3ccc(S(=O)(=O)N(C)c4ccccc4)cc3)cc(=O)c2cc1C	-7%	0%	nt	nt	nt	nt
Cc1ccc(S(=O)(=O)N/N=C/c2cccn2-c2ccc(Cl)cc2)cc1	-20%	0.54µM*	-26%	?	?	11%
COc1cc2c(cc1OC)C(c1ccc(-c3ccc(Cl)cc3Cl)o1)=NCC2	-20%	15µM*	-2%	-4%	-8%	-13%
O=C(COc1ccccc1Cl)c1ccc2c(c1)CCCC2	14µM*	11µM*	-9%	3.5µM*	?	?
CC(C)OCCCn1c(=O)c2ccccc2n2c(-c3ccc(F)c(F)c3)nnc12	nt	-6%	nt	nt	nt	nt
O=C(c1ccccc1)n1ccc(-c2cnc(-c3ccccc3)s2)n1	3.5µM*	4.3µM*	-2%	1.6µM*	1.4µM*	1.6µM*
NC(=S)SCCC(=O)O	-15%[9.22 µM]	nt	-2%[7.66 µM]	nt	nt	nt
N#Cc1ccsc1NC(=O)c1cccc([N+](=O)[O-])c1	-57%	-11%	1%	12%	7%	-4%
CC(=O)Nc1ccccc1OCc1cc(=O)n2c3c(sc2n1)CCCC3	-3%	0%	nt	nt	nt	nt
COc1ccc(-n2nc(C(=O)NCC(=O)N3CCCC(C)C3)c3ccccc3c2=O)cc1Cl (configuration not stated)	nt	5.4µM*	nt	-1%	-2%	-2%
CCOC(=O)CNC(=O)O[C@@H]1C(=O)c2cc(Br)ccc2O[C@H]1c1cccc(OC)c1	20%	nt	-2%	nt	nt	nt
O=C(CSc1nnc(SCc2ccc(Cl)cc2)s1)N/N=C/c1c[nH]c2ccccc12	-22%	-5%	-6%	-3%	7%	10%
O=c1/c(=C\c2cccn2-c2ccccc2)sc2nc3ccccc3n12	nt	?	nt	2.5µM*	?	4.6µM*
CCOc1ccc(NC(=O)/C(C#N)=C\c2ccc(-c3ccc(Cl)cc3)o2)cc1	-3%	-7%	nt	nt	nt	nt
SMILES	SMN2 splice up	FLuc counter	KinaseGlo FLuc	Rab9 promoter act	NPC1 promoter act	ELG1 genotox
C/C(=N/OC(=O)c1ccc(C)cc1)C(=O)c1ccc(Br)cc1	nt	-18%	nt	8%	-4%	4%
CCCNc1nc(NCc2ccccc2OC)c2cnn(C)c2n1	nt	2%	nt	nt	nt	nt
Cc1nc2c(-c3ccccc3)c[nH]n2c(=O)c1Cc1ccccc1	-60%	27µM*	-1%	?	8%	1%
COc1cc(NC(=O)c2cc(OC)c(OC)c(OC)c2)c(OC)cc1NC(=O)CN1CCCCC1	8%	13µM*	0%	-1%	-2%	1%
Cc1ccc(OCC(=O)O)c(-n2nc3ccccc3n2)c1	-4%	2%	5%	2%	-3%	0%
COc1ccc(-c2cc(=NC(CC(C)C)C(=O)O)c3cc(C)ccc3o2)cc1 (configuration not stated)	11µM*	0.85µM*	2%	3%	?	?
CC(=O)c1ccc(N2CCN(S(=O)(=O)c3c(C)nc4sc(C)cn4c3=O)CC2)cc1	nt	-7%	nt	nt	nt	nt
O=C(N/N=C/C(Cl)=C/c1ccc([N+](=O)[O-])cc1)C(=O)Nc1cccc(C(=O)O)c1	nt	24µM*	nt	?	?	?
CSc1ccc(/C=C/C(=O)NC(=O)c2ccccc2O)cc1	25µM*	0.6µM*	-7%	2.5µM*	?	9.2µM*
Cc1ccc(/C=N/Nc2cc(C)nc(N3CCOCC3)n2)cc1	nt	2.7µM*	nt	-2%	-1%	-3%
CC1=C(c2ccc(C(C)C)cc2)S(=O)(=O)NC1=NCc1ccccc1Br	nt	-1%	nt	nt	nt	nt
O=C(Cn1c(=O)ccc2cc(S(=O)(=O)N3CCCC3)ccc21)Nc1ccc(Cl)cc1	nt	0%	nt	nt	nt	nt
Cc1ccc(C(=O)Nc2cccc(C(=O)N3CCOCC3)c2)cc1	?	9.5µM*	-3%	2µM*	4µM*	?
Cc1cccc(-c2nc3scc(CCNS(=O)(=O)c4ccc5c(c4)OCCO5)n3n2)c1	nt	6%	nt	nt	nt	nt
O=C(CCS(=O)(=O)c1ccccc1)N1CCN(c2ccccc2)CC1	nt	12µM*	nt	1.6µM*	2.8µM*	?
COc1ccc(-n2nc(C(=O)NCC(=O)N3CCCCCC3)c3ccccc3c2=O)cc1	nt	5.4µM*	nt	7%	-14%	-4%
COc1ccc(N(C(=O)/C=C\C(=O)Nc2ccc(Cl)cc2)C(C(=O)NCc2ccco2)c2ccc(C)cc2)cc1 (configuration not stated)	nt	-9%	nt	nt	nt	nt
O=C(O)c1ccccc1C(=O)c1ccc(Cl)cc1	nt	-2%	nt	-5%	4%	-3%
COc1ccc(-c2noc(-c3cccs3)n2)cc1OC	nt	2.4µM*	nt	1.6µM*	1.3µM*	?
COc1ccc(/C=C(\C#N)c2nc3ccccc3[nH]2)cc1O	nt	9.5µM*	nt	?	?	?
